Results: PubChem BioAssay AID861 (The Scripps Research Institute Molecular Screening Center, 2007)
Out of some 200,000 compounds screened, about 360 (0.18%) were called active. The sample holds actives, similar compounds and a random draw of the others, so the mix is not that of the screen. Unmarked numbers belong to inactive results. No stated cut-off is given here; in the data, active means inhibition above about 25%; inactive means the rest.

What follows are compounds tested against Toll-like receptor 4 (Homo sapiens) + Myeloid differentiation primary response protein MyD88 (Homo sapiens) (UniProt O00206+Q99836) (assay: disruptors of TLR4 binding to MyD88 – cell-based, HeLa CL3-4, BLA complementation, FRET ratio, primary screen (AID 861;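 further: 0% = vehicle and 100% = reference inhibitor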)). Settings: HeLa CL3-4 TLR4/MyD88 BLA complementation, at 8.4 µM, active compounds read high.
Toll-like receptor 4 (Homo sapiens) + Myeloid differentiation primary response protein MyD88 (Homo sapiens), sequence (O00206 whole entry, looked up): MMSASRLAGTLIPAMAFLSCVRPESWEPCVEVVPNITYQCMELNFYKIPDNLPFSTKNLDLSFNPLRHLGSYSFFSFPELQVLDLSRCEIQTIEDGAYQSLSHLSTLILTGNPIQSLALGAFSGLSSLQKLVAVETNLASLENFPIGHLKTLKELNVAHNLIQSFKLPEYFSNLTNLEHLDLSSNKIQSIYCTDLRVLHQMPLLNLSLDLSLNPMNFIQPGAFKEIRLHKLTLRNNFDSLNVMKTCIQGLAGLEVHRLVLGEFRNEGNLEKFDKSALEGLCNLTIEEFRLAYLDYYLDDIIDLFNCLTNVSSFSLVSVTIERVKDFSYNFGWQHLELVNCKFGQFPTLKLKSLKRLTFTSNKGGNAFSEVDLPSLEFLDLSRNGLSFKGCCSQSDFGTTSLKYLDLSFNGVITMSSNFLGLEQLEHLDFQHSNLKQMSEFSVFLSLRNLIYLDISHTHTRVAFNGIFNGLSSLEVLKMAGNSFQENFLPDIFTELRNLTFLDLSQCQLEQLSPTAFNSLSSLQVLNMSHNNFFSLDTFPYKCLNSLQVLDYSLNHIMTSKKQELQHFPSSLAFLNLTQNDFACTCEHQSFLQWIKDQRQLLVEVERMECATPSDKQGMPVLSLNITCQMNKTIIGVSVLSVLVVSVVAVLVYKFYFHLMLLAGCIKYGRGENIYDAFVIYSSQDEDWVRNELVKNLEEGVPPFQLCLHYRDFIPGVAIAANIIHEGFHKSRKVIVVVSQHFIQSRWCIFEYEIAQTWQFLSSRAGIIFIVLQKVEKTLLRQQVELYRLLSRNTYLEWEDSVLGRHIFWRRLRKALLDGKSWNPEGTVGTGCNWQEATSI
Toll-like receptor 4 (Homo sapiens) + Myeloid differentiation primary response protein MyD88 (Homo sapiens), sequence (Q99836 whole entry, looked up): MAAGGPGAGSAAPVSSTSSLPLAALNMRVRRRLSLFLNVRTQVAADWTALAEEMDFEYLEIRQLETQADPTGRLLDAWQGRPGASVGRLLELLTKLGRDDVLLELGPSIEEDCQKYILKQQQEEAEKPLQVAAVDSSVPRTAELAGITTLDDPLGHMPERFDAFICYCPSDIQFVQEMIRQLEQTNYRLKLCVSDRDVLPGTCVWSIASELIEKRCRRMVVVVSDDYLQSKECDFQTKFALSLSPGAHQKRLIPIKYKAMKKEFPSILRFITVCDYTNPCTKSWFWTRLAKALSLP
`COc1ccc(-c2[nH]ncc2/C=N/NC(=O)c2cc(Br)ccc2O)c(OC)c1` gave an inhibition of -5.73%. `Fc1cccc2ncnc(OCc3ccccc3)c12` was tested, and the inhibition was -8.75%. In the case of `Cn1cc(CN2CCC(C(O)CCc3ccccc3)CC2)c(-c2ccccc2F)n1` (stereo not drawn), the inhibition is reported as -13.8%. Work on `CC(C)(C)C(=O)c1cnc(Nc2ccccc2)s1` yielded an inhibition of -8.48%. `CC(=O)c1ccc(N=C2SCCCN2C(=O)C2CCCCC2)cc1` was tested, and the inhibition was 0.78%. For `O=C(/C=C/c1ccc(F)cc1)Nc1cccc(S(=O)(=O)Nc2cccc(C(F)(F)F)c2)c1`, the inhibition was -0.34%. In the case of `CCC(=O)NC(=Nc1nc2ccccc2s1)NC(=O)CC`, the inhibition is reported as -5.21%. In the case of `Cc1nc(N=C(N)N)nc2c(C)cccc12`, the inhibition is reported as -6.85%. With `CCN(CC)c1ccc2cc(C(=O)O)c(=O)oc2c1` the inhibition was 2.27%. `CN(CCC1CCOCC1)Cc1cn[nH]c1-c1ccc(-c2ccccc2)cc1` was tested, and the inhibition was -6.36%. In the case of `O=C(NNC(=S)Nc1ccccc1)c1cccc(S(=O)(=O)N2CCOCC2)c1`, the inhibition is reported as -2.25%. Work on `O=C(CN1CCCC1)N1CCN(c2ccccc2)CC1` yielded an inhibition of -1.74%. Compound `C=CCN1C(=O)C(O)(CC(=O)c2ccccn2)c2ccccc21` (stereo not drawn) has an inhibition of 0.55%. Work on `O=C(Nc1ccccc1Cc1ccccc1)c1ccc2c(c1)SC1=NS(=O)(=O)CCN12` yielded an inhibition of 14.2%. `Cc1ccccc1-n1cc(CNC(=O)CC2C(=O)NCCN2C/C=C/c2ccccc2)cn1` (stereo not drawn) gave an inhibition of -13.3%. For `Cc1cccc(C)c1N1CCN(S(=O)(=O)N2CCCCC2)CC1`, the inhibition was -5.18%. Compound `CCNC(=O)N1c2ccccc2Sc2ccccc21` has an inhibition of 7.55%. For `O=C(c1ccc2ccccc2n1)N1CCN(c2ccccc2Cl)CC1`, the inhibition was -7.41%. `O=C(CN1CCCCC1)Nc1ccccc1Cl` gave an inhibition of -3.05%. `Cc1ccc(NC(=O)c2ccccn2)cc1S(=O)(=O)N1CCOCC1` showed an inhibition of -12.9%. In the case of `Cc1ccc(NC(=O)c2cc([N+](=O)[O-])ccc2Cl)c(O)c1`, the inhibition is reported as -13.5%. For `COc1ccc(NC(=S)NCC2CCN(c3ccc(OC)cc3)C2)cc1` (stereo not drawn), the inhibition was -0.81%. In the case of `Cc1ccc2[nH]c(=O)c(CN3CCCCC3)c(-c3ccccc3)c2c1`, the inhibition is reported as 16.6%. `CCOc1cc(NC(=S)NCc2ccco2)c(OCC)cc1NC(=O)c1ccco1` gave an inhibition of -15.2%. For `Cc1cc(/C=N/NC(=O)CC2(C)OCCO2)c(C)n1-c1ccc(Cl)c(Cl)c1`, the inhibition was -8.27%. In the case of `CC(=O)Nc1ccc(S(=O)(=O)NC(C)C(=O)OCC(=O)NC2CCCC2)cc1` (stereo not drawn), the inhibition is reported as -2.35%. Work on `CCc1cccc(NC(=O)CCC(=O)O)c1` yielded an inhibition of -11%. `O=C(CCN1C(=O)c2ccncc2C1=O)Nc1cc(F)ccc1F` gave an inhibition of 1.62%. With `CCC1C(=O)c2ccccc2N(C)C1=O` (stereo not drawn) the inhibition was 3.79%. With `CCC(C)(C)NC(=O)C(c1ccccn1)N(C(=O)c1csnn1)c1ccccc1` (stereo not drawn) the inhibition was 2%. With `CC(C)CCN1C(=O)c2ccc(C(=O)Nc3cccc(S(N)(=O)=O)c3)cc2C1=O` the inhibition was 1.58%. `CCN(CC)c1ccc2c(Nc3ccccc3)c(C=O)c(=O)oc2c1` showed an inhibition of 6.79%. Compound `Cc1ccccc1OCCOc1ccc([N+](=O)[O-])cc1/C=N/n1cnnc1` has an inhibition of -17.5%. In the case of `COCCNC(=O)NC(=O)COC(=O)C1(c2ccc(Cl)cc2)CC1`, the inhibition is reported as 1.43%. In the case of `Cc1c(Cl)cccc1NC(=S)N(Cc1ccccc1)Cc1cccnc1`, the inhibition is reported as 1.23%. Work on `O=C1Nc2ccccc2C12Nc1ccccc1S2` (stereo not drawn) yielded an inhibition of -1.86%. In the case of `COC(=O)c1nc2n(n1)C(c1ccc([N+](=O)[O-])cc1)C(C(=O)Nc1ccc(Cl)cc1)=C(C)N2` (stereo not drawn), the inhibition is reported as 4.62%. With `Cc1nnc(SCC(=O)N2c3ccccc3C(C)(c3ccc(Cl)cc3)CC2(C)C)s1` (stereo not drawn) the inhibition was -17.2%. Compound `O=C(NC1CC1)C1CCCN(C(=O)NC2CCCCC2)C1` (stereo not drawn) has an inhibition of 5.9%. `CCOc1ccc(-n2cnnn2)cc1S(=O)(=O)N1CCC(C)CC1C` (stereo not drawn) showed an inhibition of -2.33%. Compound `Cc1ccc(NC2=C(Cl)C(=O)OC2OC(=O)c2ccccc2C)cc1` (stereo not drawn) has an inhibition of -14.9%. With `Cc1nccn1CCCNC(=O)CC1C(=O)NCCN1Cc1ccc(Cl)c(F)c1` (stereo not drawn) the inhibition was -15.6%. In the case of `CCN(CC)c1ccc2oc(=O)c(C)nc2c1`, the inhibition is reported as 26.6% (active). With `O=C(OCC(=O)c1c[nH]c2ccccc12)c1cccc(O)c1` the inhibition was -10%. `O=C(/C=C/c1ccc(F)cc1)NCCNC(=O)/C=C/c1ccc(F)cc1` was tested, and the inhibition was -2.71%. For `CCCCN(C(=O)COc1ccc(NC(C)=O)cc1)C1CCS(=O)(=O)C1` (stereo not drawn), the inhibition was 5.19%. Compound `O=C(CSc1nnc(Nc2ccccc2)s1)Nc1cccnc1Cl` has an inhibition of -6.41%. `COc1cc(NC(=O)COC(=O)c2cnc(C)cn2)c(C)cc1[N+](=O)[O-]` was tested, and the inhibition was 0.72%. With `COc1ccc(C2Nc3ccccc3C(=O)N2c2ccc(Cl)cc2)cc1Cn1cc([N+](=O)[O-])cn1` (stereo not drawn) the inhibition was -3.28%. `Cc1nc2ccccc2n1CC(=O)N/N=C/c1cccs1` showed an inhibition of -1.34%. For `Cc1ccc(OCc2nnc(SC3CCc4ccccc4C3=O)n2C)cc1` (stereo not drawn), the inhibition was -13.3%. For `CC(=O)NCCc1nc2cc(NC(=O)c3ccccc3)ccc2n1C`, the inhibition was -9.04%. `CC1(c2ccccc2)CC(C)(C)N(C(=O)c2cc([N+](=O)[O-])cc([N+](=O)[O-])c2)c2ccccc21` (stereo not drawn) showed an inhibition of -16.2%. `COc1cc(C(=O)N[C@@H](C)C(=O)NCc2ccco2)cc(OC)c1OC` was tested, and the inhibition was 5.84%. In the case of `COc1cccc(/C=C(/CC(=O)Nc2ccc(N3CCOCC3)cc2)c2nc3ccccc3s2)c1`, the inhibition is reported as 5.83%. Compound `O=C(O)c1ccc2c(c1)C(=O)N(c1ccc(/C=C/C(=O)c3ccccc3)cc1)C2=O` has an inhibition of -0.8%. `CCCn1c(=S)[nH]c2ccc(C(F)(F)F)cc21` showed an inhibition of -6.93%. `CCOc1ccc(C(C)=O)cc1COC(=O)c1cnc(Cl)c(Cl)c1` gave an inhibition of 15.1%. `COc1ccccc1N1N=C(c2cccs2)CC1c1ccccc1` (stereo not drawn) was tested, and the inhibition was 44.4% (active). `CCOC(=O)c1c(N)sc(C(C)=O)c1C` gave an inhibition of 1.12%. `COc1cc(OC)c(C(=O)Nc2ccccc2-c2ccccc2)cc1OC` was tested, and the inhibition was -14%. Compound `CCSc1nc(C)nc2c1oc1ccccc12` has an inhibition of 1.7%. With `Cc1cccc2cc(CN(Cc3cccs3)C(=S)NCc3ccco3)c(=O)[nH]c12` the inhibition was 6.03%. Compound `COC(=O)C1=NN(c2ccccc2)C2C(=O)N(c3ccccc3OC)C(=O)C12` (stereo not drawn) has an inhibition of 0.17%. In the case of `Cc1cc(C)c2c(n1)sc1c(=O)n(-c3ccccc3)c(=O)[nH]c12`, the inhibition is reported as 13.9%. With `CCOc1ccc(N2C(=O)/C(=C/c3ccc(C)o3)N(C)C2=S)cc1` the inhibition was -6.16%. `N#CC1(NC(=O)COc2ccc3oc4ccccc4c3c2)CCCCC1` showed an inhibition of -7.56%. For `COc1ccc(Cc2nnc(N/N=C/c3ccccc3O)[nH]c2=O)cc1OC`, the inhibition was -8.91%. `CC(Oc1ccc(Br)cc1Br)C(=O)NC1CCCC1` (stereo not drawn) was tested, and the inhibition was -3.01%. For `O=C(/C=C/c1ccccc1)c1ccoc1`, the inhibition was 4.74%. Compound `CCOC(=O)c1sc(NC(=O)CSc2nc(O)c(Cc3ccccc3)c(=O)[nH]2)nc1C` has an inhibition of 1.47%. For `CCn1cc(-c2cc(C(=O)O)on2)c(C)n1`, the inhibition was 1.59%. `O=[N+]([O-])c1ccc(N2CCN(CC(O)COc3ccccc3)CC2)cc1` (stereo not drawn) was tested, and the inhibition was 5.02%. `CCN1CCC2(CCN(Cc3cn[nH]c3-c3ccc(OC)c(F)c3)C2)C1` (stereo not drawn) showed an inhibition of -1.36%. With `COC(=O)/C(=C1\Oc2ccc(C(C)(C)C)cc2S1)C(F)(F)F` the inhibition was 6.06%. With `O=C(COC(=O)Cc1ccc(F)cc1)Nc1cc(S(=O)(=O)N2CCOCC2)ccc1N1CCCC1` the inhibition was -6.48%. Work on `CNc1nc(Nc2ccc(C)c(Cl)c2)nc(N)c1[N+](=O)[O-]` yielded an inhibition of -5.76%. For `CC(=O)Nc1ccc(C(=O)CSc2nc3ccc(C)cc3[nH]2)cc1`, the inhibition was 5.15%. Compound `Oc1ccccc1C=NC1CCCCC1N=Cc1ccccc1O` (stereo not drawn) has an inhibition of -2.31%. In the case of `CCN(CC)S(=O)(=O)c1cc([N+](=O)[O-])ccc1N=Nc1c(O)n(C)c2ccccc12`, the inhibition is reported as 6.59%. Work on `COc1cc(CN2CCNC(=O)C2CC(=O)NCCc2ncccc2C)cc(OC)c1` (stereo not drawn) yielded an inhibition of -11.2%. `CC(C)c1csc(CN2CCC(CO)(Cc3ccccc3)CC2)n1` showed an inhibition of -3.76%. With `CC(Sc1nc2c([nH]c3ccccc32)c(=O)n1C)c1ccccc1` (stereo not drawn) the inhibition was 8.9%. Work on `COc1cccc(NCCC(=O)c2cccc([N+](=O)[O-])c2)c1` yielded an inhibition of 9.38%. In the case of `CC1CCN(C(=S)c2cccc(O)c2)CC1`, the inhibition is reported as -6.27%. Compound `O=C(Nc1nnc(-c2ccco2)o1)c1ccc(S(=O)(=O)N2CCOCC2)cc1` has an inhibition of 9.33%. `COc1ccc(C2CC(c3cccs3)=NN2c2ccccc2)cc1` (stereo not drawn) gave an inhibition of 0.51%. In the case of `Cc1nc(Cl)c2oc3ccccc3c2n1`, the inhibition is reported as 35.2% (active). In the case of `O=C(Nc1ccccc1Cl)c1ccc2nsnc2c1`, the inhibition is reported as 7.26%. Compound `COc1ccc(F)c(-c2nc(CN3CCC(c4ccccc4)CC3)c(C)o2)c1` has an inhibition of -6.39%. With `COc1ccc(C2OCC3(CO2)SC(=O)NC3=O)cc1OC` (stereo not drawn) the inhibition was 6.58%. With `Cc1ccc(Nc2c(F)c(F)c(F)c(F)c2C(=O)O)c(C)c1` the inhibition was -9.32%. `CC(=O)Nc1ccc(CN2CCN(Cc3ccc(F)c(F)c3)C(CCO)C2)cc1` (stereo not drawn) gave an inhibition of -0.85%.
